Laboratory results: the supplement of paper PMC12350171
Structures can show the parent of a compound that is named as a salt. Values without a mark were called inactive.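 The calls were made as follows: active = AUC significantly below DMSO controls by Student t-fit with adjusted P under 0.01; inactive = not significantly reduced.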

These compounds were tested on Haemophilus parainfluenzae (assay: growth AUC normalised to DMSO control (fraction of control); higher = less growth inhibition, active = hit call of the paper). Conditions: 20 µM.
Procedure, shortened: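 For the AUC endpoint, growth curves were integrated by the trapezoidal rule up to the exponential-to-stationary transition and normalised to DMSO controls on the same plate. The curves came from OD578 readings taken hourly for 24 h, in three biological replicates. Pathogens had been passaged anaerobically twice and inoculated at an OD578 of 0.01 into pre-reduced mGAM plates carrying 20 μM compound and 1% DMSO, sealed with breathable membranes. Medium for Haemophilus parainfluenzae also contained hemin and NAD.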

Row | SMILES | growth AUC normalised to DMSO control
1 | O=C(O)CCCC[C@@H]1SC[C@@H]2NC(=O)N[C@@H]21 [Biotin] | 1.01
2 | CCN(Cc1ccncc1)C(=O)C(CO)c1ccccc1 (configuration not stated) [Tropicamide] | 0.816
3 | C[N+](C)(C)CCCCCC[N+](C)(C)C [Hexamethonium dibromide dihydrate] | 0.852
4 | CC1=Nc2ccc(Cl)cc2S(=O)(=O)N1 [Diazoxide] | 1.05
5 | COc1nc(C)nc(Cl)c1NC1=NCCN1 [Moxonidine] | 1.01
6 | Nc1ccc(/N=N/c2ccccc2)c(N)n1 [Phenazopyridine hydrochloride] | 0.922
7 | CC(C)(C)NCC(O)c1cc(O)cc(O)c1 (configuration not stated) [Terbutaline hemisulfate] | 1.06
8 | C=CC1=C(C(=O)O)N2C(=O)[C@@H](NC(=O)/C(=N\O)c3csc(N)n3)[C@H]2SC1 [Cefdinir] | 0.176 (active)
9 | CCN(CC)CCOC(=O)C(c1ccccc1)c1ccccc1 [Adiphenine hydrochloride] | 1.02
10 | N=C(N)NS(=O)(=O)c1ccc(N)cc1 [Sulfaguanidine] | 1.04
11 | CC(C)[C@H](N)C(=O)OCCOCn1cnc2c(=O)nc(N)[nH]c21 [Valacyclovir hydrochloride] | 0.99
12 | CO[C@@]1(NC(=O)CSCC#N)C(=O)N2C(C(=O)O)=C(CSc3nnnn3C)CS[C@@H]21 [Cefmetazole sodium salt] | 0.0246 (active)
13 | Oc1c(I)cc(Cl)c2cccnc12 [Clioquinol] | 1.03
14 | CC/C(=C(/CC)c1ccc(O)cc1)c1ccc(O)cc1 [Diethylstilbestrol] | 1.01
15 | NCCCC(O)(P(=O)(O)O)P(=O)(O)O [Alendronate sodium] | 1.05
16 | C[C@H](CCC(=O)O)[C@H]1CC[C@H]2[C@@H]3[C@@H](O)C[C@@H]4C[C@H](O)CC[C@]4(C)[C@H]3CC[C@]12C [Urosiol] | 1.01

Row | SMILES | growth AUC normalised to DMSO control
17 | CO[C@H]1/C=C/O[C@@]2(C)Oc3c(C)c(O)c4c(O)c(c(/C=N/N5CCN(C6CCCC6)CC5)c(O)c4c3C2=O)NC(=O)/C(C)=C\C=C\[C@H](C)[C@H](O)[C@@H](C)[C@@H](O)[C@@H](C)[C@H](OC(C)=O)[C@@H]1C [Rifapentine] | 0.0302 (active)
18 | CCCCCCC[N+](CC)(CC)CCCCc1ccc(Cl)cc1 [Clofilium tosylate] | 1.01
19 | Cn1c(=O)c2c(ncn2CC(O)CO)n(C)c1=O (configuration not stated) [Diprophylline] | 0.994
20 | C[C@H]1C[C@@H]2[C@H]([C@@H](O)C[C@@]3(C)[C@H]2CC[C@]3(O)C(=O)CO)[C@@]2(C)C=CC(=O)C=C12 [Methylprednisolone, 6-alpha] | 0.996
21 | CC(=O)N[C@@H](CC(=O)O)C(=O)N[C@@H](CCC(=O)O)C(=O)O [Spaglumic acid] | 1.04
22 | COc1ccc2[nH]cc(CCNC(C)=O)c2c1 [Melatonin] | 0.966
23 | CC1(C)S[C@@H]2[C@H](NC(=O)Cc3ccccc3)C(=O)N2[C@H]1C(=O)O [Benzylpenicillin sodium] | 0.0512 (active)
24 | CO/N=C(\C(=O)N[C@@H]1C(=O)N2C(C(=O)O)=C(COC(N)=O)CS[C@H]12)c1ccco1 [Cefuroxime sodium salt] | 0.0255 (active)
25 | NC(=O)c1cccnc1 [Nicotinamide] | 1.04
26 | CC(=O)OCC1=C(C(=O)O)N2C(=O)[C@@H](NC(=O)Cc3cccs3)[C@H]2SC1 [Cephalothin sodium salt] | 0.0326 (active)
27 | CN(C(=O)C(Cl)Cl)c1ccc(OC(=O)c2ccco2)cc1 [Diloxanide furoate] | 0.954
28 | OC(CCN1CCCCC1)(c1ccccc1)c1ccccc1 [Pridinol methanesulfonate salt] | 0.999
29 | O=C(c1ccccc1)c1ccc2n1CCC2C(=O)O (configuration not stated) [Ketorolac tromethamine] | 0.972
30 | Oc1c(Cl)cc(Cl)c2cccnc12 [Chloroxine] | 0.114 (active)
31 | CCN(CC)C(=O)/C(C#N)=C/c1cc(O)c(O)c([N+](=O)[O-])c1 [Entacapone] | 1.06
32 | CC1CCc2cc(F)cc3c(=O)c(C(=O)O)cn1c23 (configuration not stated) [Flumequine] | 0.066 (active)
